Screening results from PubChem.
Compounds with a hit are over-represented: about 10% of the library has one in this group of screens.
FLuc inh-1: inhibitors of firefly (Photinus pyralis) luciferase | P08659 | purified P. pyralis luciferase, luminescence, biochemical | Potency, µM (doses to about 115 µM), actives largely listed as inhibitors | 76,000 tested, 2.5% active; also: % is scaled to controls: 0 for no effect and ±100 for the full control effect; nearly all actives have a fitted effect of over 65% in size
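Luminescence read by CCD imager after adding enzyme (10nM final) to wells holding compound, titrated in qHTS. Substrates 10uM each D-luciferin and ATP; buffer 50mM Tris acetate pH 7.5, 10mM Mg acetate, Tween-20, BSA.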
HEK293 tox: cytotoxic compounds in HEK 293 cells | HEK 293 viability, ATP luminescence (CellTiter-Glo), 48-72 h | Potency, µM (titrated, usually from 115 µM), without a hit: at the highest dose activity change, negative = cytotoxicity, usual class: inhibitors | 94,000 tested, 6.6% active; also: % is scaled to controls: 0 for no effect and ±100 for the full control effect; nearly all actives have a fitted effect of over 60% in size
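CellTiter-Glo luminescence (cellular ATP) was read after 48 or 72 hr of compound exposure at 37 degree Celsius. Cells were HEK 293 plated at 250 cells/well.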
GPT2 inh: blocks human glutamate pyruvate transaminase 2; 100,000 tested, 0.25% active; Recombinant GPT2, coupled pyruvate oxidase/HRP Amplex Red fluorescence; AID 1671188; Potency, µM (top dose mostly 57.7 µM), inactives show at the top dose activity change, negative = inhibition, usual class: inhibitors; Q8TD30; also: % is scaled to controls: 0 for no effect and ±100 for the full control effect; nearly all actives have a fitted effect of over 60% in size
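Recombinant GPT2 (10ng/uL) with 250uM a-KG and 2mM L-alanine, 30 min at room temperature, in HEPES pH 7.5 buffer. Pyruvate detected by pyruvate oxidase/HRP/Amplex Red fluorescence after 30 min in the dark; AOA (50uM) as positive control.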
NPR1 antag: human Npr1 receptor antagonism; P16066; HEK293 hNpr1 GloSensor cGMP, ANP-stimulated luminescence; Potency, µM (doses to about 46.3 µM), without a hit: at the top dose activity change, negative = inhibition, hits mostly inhibitors; 76,000 tested, 1.6% active; AID 1347048; calls by dose curve; also: % is scaled to controls: 0 for no effect and ±100 for the full control effect; nearly all actives have a fitted effect of over 60% in size
Target sequence (P16066 whole entry, looked up): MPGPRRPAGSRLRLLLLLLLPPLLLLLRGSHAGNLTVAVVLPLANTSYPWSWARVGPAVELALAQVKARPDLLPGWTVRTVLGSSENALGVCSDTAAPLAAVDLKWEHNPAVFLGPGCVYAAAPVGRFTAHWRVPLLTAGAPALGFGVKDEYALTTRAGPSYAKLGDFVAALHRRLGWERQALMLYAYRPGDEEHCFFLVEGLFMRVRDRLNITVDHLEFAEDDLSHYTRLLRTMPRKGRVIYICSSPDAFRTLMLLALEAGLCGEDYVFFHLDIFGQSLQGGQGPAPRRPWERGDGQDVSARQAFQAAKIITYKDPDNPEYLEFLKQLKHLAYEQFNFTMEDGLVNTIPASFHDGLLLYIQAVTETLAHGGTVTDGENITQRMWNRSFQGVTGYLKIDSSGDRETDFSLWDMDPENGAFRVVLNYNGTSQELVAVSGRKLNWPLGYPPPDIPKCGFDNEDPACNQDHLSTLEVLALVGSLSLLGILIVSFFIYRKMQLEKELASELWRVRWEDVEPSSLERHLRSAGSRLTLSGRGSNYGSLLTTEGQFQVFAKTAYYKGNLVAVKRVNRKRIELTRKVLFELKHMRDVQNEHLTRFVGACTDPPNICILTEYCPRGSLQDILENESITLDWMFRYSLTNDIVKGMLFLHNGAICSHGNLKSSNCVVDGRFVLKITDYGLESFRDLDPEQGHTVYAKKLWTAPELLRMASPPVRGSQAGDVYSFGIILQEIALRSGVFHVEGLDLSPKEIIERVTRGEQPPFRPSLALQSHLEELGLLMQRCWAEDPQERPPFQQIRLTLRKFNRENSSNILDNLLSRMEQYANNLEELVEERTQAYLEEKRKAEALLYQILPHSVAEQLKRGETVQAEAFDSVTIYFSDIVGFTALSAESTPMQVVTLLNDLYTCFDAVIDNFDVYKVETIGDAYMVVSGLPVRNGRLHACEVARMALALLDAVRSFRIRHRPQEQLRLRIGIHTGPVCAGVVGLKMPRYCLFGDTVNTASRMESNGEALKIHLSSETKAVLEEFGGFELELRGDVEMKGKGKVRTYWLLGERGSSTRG
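Compound pre-incubated 30 min at room temperature on GloSensor-loaded HEK293 cells stably carrying hNpr1 and the pGS-40F cGMP biosensor. Stimulation uses hNppA at 0.1 nM final; luminescence is taken at baseline and 20 min post-agonist.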
NIH3T3 tox: kills NIH 3T3 cells. NIH 3T3 viability, CellTiter-Glo ATP luminescence, 48-72 h. Potency, µM (series often up to 96.7 µM), without a hit: at the highest dose activity change, negative = cytotoxicity, actives largely listed as inhibitors. AID 1345082. 94,000 tested, 4.3% active; also: % is scaled to controls: 0 for no effect and ±100 for the full control effect; nearly all actives have a fitted effect of over 55% in size
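Cytotoxicity was measured by CellTiter-Glo ATP luminescence after 48 or 72 h compound exposure at 37 °C. Mouse NIH 3T3 fibroblasts were seeded at 400 cells/well and dosed by 23 nL pin transfer.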
FLuc SDR -ATP: binders stabilizing firefly luciferase, without ATP. 1,300 tested, 7.8% active. AID 1963318. shares compounds with FLuc inh-1. Potency, µM (top dose mostly 32.7 µM), without a hit: at the top dose activation (signal gain), actives largely listed as activators. Purified FLuc-C-HiBiT, Nano-Glo HiBiT luminescence, no ATP; also: nearly all actives have a fitted effect of over 55% in size
FLuc SDR ATP: stabilizes firefly luciferase with ATP present. purified FLuc-C-HiBiT + ATP, HiBiT complementation luminescence. shares compounds with FLuc inh-1. AID 1963319. 1,300 tested, 8.7% active. Potency, µM (doses to about 32.7 µM), for the others: at the top dose activation (gain of signal), usual class: activators;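 also: signal reports ligand binding via conformational change of the enzyme rather than luciferase catalysis; % of control where 0% means no effect; nearly all actives have a fitted effect of over 55% in size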
FLuc inh-2: firefly luciferase enzyme inhibition | Potency, µM (highest dose often 32.7 µM), inactives show at the highest dose activity change, negative = inhibition, usual class: inhibitors | 1,300 tested, 42% active | purified FLuc-C-HiBiT enzyme, luciferin luminescence | shares compounds with FLuc inh-1 | AID 1963320; also: % is scaled to controls: 0 for no effect and ±100 for the full control effect; nearly all actives have a fitted effect of over 70% in size
* hit, by the source's call; [ ] = another dose, or the depositor's remark. Unless noted, calls follow the shape of the dose curve; as a rule, active = well fitted curve in the direction sought with a large enough effect; inconclusive = small, poorly fitted or top-dose-only effect, or another doubt; inactive = no such curve, though single readings can be large; an effect the other way counts as inactive or inconclusive. Potency is read from the fitted curve at half-maximal effect.

`CCNC(=O)NC[C@H]1C[C@@H]2CCN1C[C@@H]2c1cc(-c2ccc(F)cc2)nn1C` gave FLuc inh-1 inactive, HEK293 tox -11%[172 µM], GPT2 inh -7%[88.5 µM], NPR1 antag -5%[70.6 µM] and NIH3T3 tox -14%[174 µM].
`COc1cccc(Nc2cc3c(cn2)CN(C)CCN3)c1` gave FLuc inh-1 4.5µM*, HEK293 tox inconclusive, GPT2 inh 3%[88.5 µM], NPR1 antag -18%[70.6 µM], NIH3T3 tox inconclusive, FLuc SDR -ATP 20%[65.7 µM], FLuc SDR ATP 15%[65.7 µM] and FLuc inh-2 23µM*.
For Cc1cc(-c2cc3c(cn2)CN(CC(C)C)CCN3)ccn1 the results were FLuc inh-1 4.5µM*, HEK293 tox inconclusive, GPT2 inh -3%[88.5 µM], NPR1 antag 1%[70.6 µM], NIH3T3 tox inconclusive, FLuc SDR -ATP inconclusive, FLuc SDR ATP 17%[49.3 µM] and FLuc inh-2 16µM*.
For CCCNC(=O)OC[C@H]1C[C@@H]2CCN1C[C@@H]2c1cc(-c2cccs2)nc(C)n1 the results were FLuc inh-1 inactive, HEK293 tox 112µM*, GPT2 inh -4%[88.5 µM], NPR1 antag 0%[70.6 µM] and NIH3T3 tox inconclusive.
Screening CN1CCNc2cc(Nc3ccc(F)c(Cl)c3)ncc2C1 returned FLuc inh-1 0.79µM*, HEK293 tox inconclusive, GPT2 inh -1%[88.5 µM], NPR1 antag inconclusive, NIH3T3 tox 50µM*, FLuc SDR -ATP 20%[49.3 µM], FLuc SDR ATP 16%[49.3 µM] and FLuc inh-2 13µM*.
COc1cc2c(cc1CCc1ccccc1)N(C(=O)COc1ccccc1)CC21CCN(C(C)=O)CC1 was read as FLuc inh-1 inactive, HEK293 tox -25%, GPT2 inh -28%, NPR1 antag -2% and NIH3T3 tox inconclusive.
`COc1cc2c(cc1OCc1ccccc1)N(C(=O)c1cnn(C)c1)CC21CCN(C)CC1` gave FLuc inh-1 inactive, HEK293 tox inconclusive, GPT2 inh 1%, NPR1 antag -1% and NIH3T3 tox inconclusive.
For COc1cc2c(cc1OCc1ccccc1)NC(=O)C21CCN(c2ncccn2)CC1 the results were FLuc inh-1 inactive, HEK293 tox inconclusive, GPT2 inh 1%[88.5 µM], NPR1 antag -27%[70.6 µM] and NIH3T3 tox inconclusive.
`COc1cc2c(cc1OCC1CC1)NC(=O)C21CCN(c2nccc(C(F)(F)F)n2)CC1` gave FLuc inh-1 inactive, HEK293 tox inconclusive, GPT2 inh -8%, NPR1 antag -14% and NIH3T3 tox inconclusive.
O=C([C@H]1CN2CCC1C[C@@H]2Cn1cc(CCO)nn1)N1CCOCC1 (stereo not given in full) was read as FLuc inh-1 inactive, HEK293 tox -13%[172 µM], GPT2 inh -19%[88.5 µM], NPR1 antag -4%[70.6 µM] and NIH3T3 tox inconclusive.
Screening O=C(Nc1ccccc1)Nc1ccc2n(c1=O)C[C@H]1C[C@@H]2CN(C(=O)c2ccccc2)C1 returned FLuc inh-1 14µM*, HEK293 tox inconclusive, GPT2 inh 4%[88.5 µM], NPR1 antag -5%[70.6 µM], NIH3T3 tox inconclusive, FLuc SDR -ATP inconclusive, FLuc SDR ATP 17%[49.3 µM] and FLuc inh-2 inconclusive.
Cc1nc(-c2ccccc2)cc([C@H]2CN3CC[C@H]2C[C@@H]3CNS(C)(=O)=O)n1 was read as FLuc inh-1 inactive, HEK293 tox -21%[172 µM], GPT2 inh inactive, NPR1 antag -9%[70.6 µM] and NIH3T3 tox inconclusive.
